Compound activity deposited in PubChem by National Center for Advancing Translational Sciences (NCATS).
Rows were chosen to be rich in hits. Some 18% of all compounds tested hit in one or more screens of this group.
Gal4-VP16 FLuc: inhibits Gal4-VP16 luciferase reporter, ROR gamma counter-screen; Potency, µM (top dose mostly 53.6 µM), inactives show at the highest dose activity, negative = inhibition, usual class: inhibitors; actives 3.5% (n = 310,000); AID 2546; Drosophila S2 Gal4-VP16 UAS-luciferase, luminescence, 20 h;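 further: Gal4-VP16 expression switched on by copper sulfate through the metallothionein promoter; potency means the concentration at half of the fitted maximal effect; nearly all actives have a fitted effect of over 50% in size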
TDP1 cell noCPT: qHTS for Inhibitors of human tyrosyl-DNA phosphodiesterase 1 (TDP1): qHTS in cells in absence of CPT | Potency, µM (titrated, usually from 46.2 µM), for inactives: at the highest dose activity change, negative = growth inhibition, actives largely listed as inhibitors | DT40 Tdp1-/- hTDP1 cells, no CPT, ATP luminescence, 48 h | actives 15% (n = 420,000); further: potency means the concentration at half of the fitted maximal effect; nearly all actives have a fitted effect of over 55% in size
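A cellular qHTS used chicken DT40 cells lacking endogenous Tdp1 but carrying stably transfected human TDP1. Compounds were applied without camptothecin, and cell growth kinetics were judged by ATP-dependent luminescence after ≥48 hr.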
RORgamma inh: ROR gamma (mouse) transcription inhibition; P51450; Drosophila S2 Gal4-RORgamma UAS-luciferase reporter, 20 h; Potency, µM (titrated, usually from 53.6 µM), without a hit: top-dose activity change, negative = inhibition, hits mostly inhibitors; actives 5.4% (n = 310,000); AID 2551; further: potency means the concentration at half of the fitted maximal effect; nearly all actives have a fitted effect of over 60% in size
Target sequence (P51450 whole entry, looked up, the tested form may be a part): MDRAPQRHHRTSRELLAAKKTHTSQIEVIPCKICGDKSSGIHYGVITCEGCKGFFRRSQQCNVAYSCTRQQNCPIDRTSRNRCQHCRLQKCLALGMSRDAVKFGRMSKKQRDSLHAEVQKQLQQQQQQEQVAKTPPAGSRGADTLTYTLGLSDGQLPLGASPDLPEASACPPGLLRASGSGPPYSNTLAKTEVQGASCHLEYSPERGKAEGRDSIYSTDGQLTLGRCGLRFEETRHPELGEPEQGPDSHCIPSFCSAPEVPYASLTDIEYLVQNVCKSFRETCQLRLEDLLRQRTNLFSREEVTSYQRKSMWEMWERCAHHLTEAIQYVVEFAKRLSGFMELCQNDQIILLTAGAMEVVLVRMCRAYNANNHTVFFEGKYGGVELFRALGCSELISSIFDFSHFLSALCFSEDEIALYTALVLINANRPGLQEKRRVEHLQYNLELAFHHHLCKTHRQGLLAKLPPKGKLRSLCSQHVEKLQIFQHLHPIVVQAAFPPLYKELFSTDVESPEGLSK
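In this cell-based reporter format, copper sulfate (700 uM final) drives Gal4–ROR gamma fusion expression from a metallothionein promoter in Drosophila Schneider cells; compounds preincubated 1 hr, reporter read after 20 hr at ambient temperature.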
IL1B secr inh: inflammasome signaling inhibition, IL-1 beta readout | THP-1 LPS/ATP IL-1B secretion, AlphaLISA, 16 h; hits give low values | actives 4.7% (n = 360,000) | activity change, % at 57.5 µM | AID 743279; in the data active means activity change below about -50%; inconclusive means mostly about -30% to -49%
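THP-1 cells pretreated 1 hr with compounds (up to 57.5 uM final), then stimulated with LPS (250 ng/mL final) plus ATP (1.25 mM final); secreted IL-1B measured by AlphaLISA after 16 hr, decreased signal indicating inhibition.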
LDHA block: LDHA (human) enzyme inhibition. actives 0.15% (n = 480,000). P00338. activity change, % (values are at about 110 or 230 µM). purified LDHA, NADH/diaphorase-resazurin fluorescence; hits give low values; in the data active means activity change below about -30%; inconclusive means mostly about -25% to -30%;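 further: plate controls were DMSO wells for no effect and wells without enzyme for full effect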
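Enzyme activity of human lactate dehydrogenase 5 (2 nM; 0.06 mM NADH, 0.2 mM pyruvate, 5 min, RT) is measured via a resazurin/diaphorase fluorescence readout of residual NADH.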
TDP1 cell CPT: growth inhibition of DT40 Tdp1-/-;hTDP1 cells with camptothecin (screen for TDP1 inhibitors); chicken DT40 Tdp1-/-;hTDP1 cells + 20 nM CPT, ATP luminescence, 48 h; Potency, µM (doses to about 46.2 µM), for the others: at the top dose activity change, negative = growth inhibition, actives largely listed as inhibitors; actives 12% (n = 420,000); further: potency means the concentration at half of the fitted maximal effect; nearly all actives have a fitted effect of over 55% in size
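Chicken DT40 Tdp1-/- cells complemented with human TDP1, 400 cells/well, exposed to compounds plus 20 nM camptothecin for at least 48 h at 37 C; viability read as ATP content by CellTiter-Glo luminescence.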
Starred values were filed as active, the others as inactive. Unless noted, the call rests on the fitted dose curve; in most records, active means well fitted curve in the direction sought with a large enough effect; inconclusive means small, poorly fitted or top-dose-only effect, or another doubt; inactive means no such curve, though single readings can be large; an effect the other way counts as inactive or inconclusive. Unless noted, on the % scale 0 is the no-effect control and ±100 the full control effect.

COc1ccc2c(c1)Cc1sc(NC(=O)c3ccccc3Cl)nc1-2 was read as LDHA block 0.
`CO[C@H]1CN(C)C(=O)c2ccc(NC(=O)C3CCC3)cc2OC[C@H](C)N(CC2CCCCC2)C[C@@H]1C` gave TDP1 cell noCPT 21µM*, IL1B secr inh 15, LDHA block 2 and TDP1 cell CPT inconclusive.
Screening COc1ccc(S(=O)(=O)N2CCN(c3nc(-c4cccnc4)nc4ccccc34)CC2)cc1 returned TDP1 cell noCPT 8.2µM*, IL1B secr inh -22, LDHA block -6 and TDP1 cell CPT 18µM*.
Screening O=C(Cc1nc2ccccc2[nH]1)c1cccc([N+](=O)[O-])c1 returned Gal4-VP16 FLuc -3%, TDP1 cell noCPT 3.7µM*, RORgamma inh -17%, IL1B secr inh 0, LDHA block -4 and TDP1 cell CPT 2.9µM*.
`CC(=O)N(C)c1ccc(N=Nc2c(C)[nH]n(C(N)=S)c2=O)cc1` gave Gal4-VP16 FLuc 3.2µM*, TDP1 cell noCPT 22%, RORgamma inh 0.35µM*, IL1B secr inh -26, LDHA block 0 and TDP1 cell CPT -9%.
`C(=N\Nc1nc(N2CCOCC2)nc(N2CCOCC2)n1)/c1ccco1` gave Gal4-VP16 FLuc -10% and RORgamma inh -9%.
CC(=O)c1ccc(N2CCN(C(=O)c3cc4c(s3)CCCC4)CC2)cc1 was read as Gal4-VP16 FLuc -3%, TDP1 cell noCPT inconclusive, RORgamma inh 35%, IL1B secr inh -5, LDHA block 1 and TDP1 cell CPT 23µM*.
`Cc1cccc(/C=N\NC(=O)c2ccc(Cl)cc2)c1O` gave Gal4-VP16 FLuc 13µM*, TDP1 cell noCPT inconclusive, RORgamma inh 6.3µM*, IL1B secr inh 118, LDHA block -16 and TDP1 cell CPT 4.6µM*.
COc1ccc(-c2nc3c(C(C)(C)C)cc(C(C)(C)C)c(O)c3o2)cc1OC was read as LDHA block 18.
O=C(/C=C\c1ccco1)Nc1nc(-c2ccc3ccccc3c2)cs1 was read as Gal4-VP16 FLuc -15%, TDP1 cell noCPT inconclusive, RORgamma inh 7%, IL1B secr inh -72*, LDHA block -3 and TDP1 cell CPT inconclusive.
For Cc1ccc(Cl)cc1NC(=O)COc1ncnc2ccccc12 the results were LDHA block 0.
COc1ccc(C(=O)Nc2ccc3oc(C)nc3c2)c(OC)c1OC was read as LDHA block 13.
For COc1ccc(OCCNC(=O)c2ccc3nc(C)c(N(C)C(=O)CCc4ccccc4)n3c2)cc1 the results were TDP1 cell noCPT inconclusive, IL1B secr inh -10, LDHA block -9 and TDP1 cell CPT 23µM*.
CC(=O)N1CCCc2cc(S(=O)(=O)N3CCC(C(=O)NCc4ccccc4)CC3)ccc21 was read as TDP1 cell noCPT inconclusive, LDHA block 3 and TDP1 cell CPT inconclusive.
For Cc1ccc(OCC(=O)NNC(=S)NC(=O)c2ccc(Br)o2)c(C)c1 the results were Gal4-VP16 FLuc inconclusive, TDP1 cell noCPT 13µM*, RORgamma inh inconclusive, IL1B secr inh 28, LDHA block 1 and TDP1 cell CPT inconclusive.
COc1ccc(-c2nc3c(C#N)c[nH]n3c2NC2CCCC2)c(OC)c1 was read as TDP1 cell noCPT inconclusive, LDHA block -5 and TDP1 cell CPT 12µM*.
COc1cc(C(=O)/C=C/c2ccccc2F)ccc1S(C)(=O)=O was read as LDHA block 11.
Screening O=C(c1cccc(Br)c1)N1CCCc2ccccc21 returned Gal4-VP16 FLuc -1%, TDP1 cell noCPT inconclusive, RORgamma inh inconclusive, IL1B secr inh 37, LDHA block 1 and TDP1 cell CPT inconclusive.
For CCCCCCc1cc2cc(C(=O)Nc3ccc(OC)cc3)c(=O)oc2cc1O the results were Gal4-VP16 FLuc -6%, TDP1 cell noCPT 5.8µM*, RORgamma inh 11%, IL1B secr inh 15, LDHA block -1 and TDP1 cell CPT 7.3µM*.
N#CC1=C(N)OC2=C(C(=O)CC(c3ccccc3Cl)C2)C1c1ccc(Cl)cc1 (stereo not drawn) was read as LDHA block 13.
O=C(CSc1nnc(SCc2ccccc2)s1)N/N=C/c1c(Cl)cccc1Cl was read as Gal4-VP16 FLuc -23%, TDP1 cell noCPT inconclusive, RORgamma inh 18%, IL1B secr inh 17, LDHA block 0 and TDP1 cell CPT inconclusive.
For OCC[n+]1ccc(/C=C/c2c[nH]c3ccccc23)cc1 the results were Gal4-VP16 FLuc 6%, TDP1 cell noCPT 5.8µM*, RORgamma inh 30%, IL1B secr inh 26, LDHA block 23 and TDP1 cell CPT 6.5µM*.
For CCCN(CCC)S(=O)(=O)c1ccc(NC(=O)c2cc(C(=O)OC)cc([N+](=O)[O-])c2)cc1 the results were Gal4-VP16 FLuc -8%, TDP1 cell noCPT 26µM*, RORgamma inh 10%, IL1B secr inh 11, LDHA block -3 and TDP1 cell CPT 23µM*.
For COc1ccc(S(=O)(=O)N(Cc2ccccc2)Cc2nc(-c3ccccc3)no2)cc1 the results were Gal4-VP16 FLuc -9%, TDP1 cell noCPT 18µM*, RORgamma inh -15%, IL1B secr inh -16, LDHA block -4 and TDP1 cell CPT 15µM*.
For O=C1NC[C@H](Cc2ccccc2)N(C[C@H]2CCCN2C[C@H](Cc2ccccc2)N2C[C@H](Cc3ccccc3)N(CC3CCCCCC3)C(=O)C2=O)C1=O the results were TDP1 cell noCPT 16µM*, IL1B secr inh -69*, LDHA block -6 and TDP1 cell CPT inconclusive.
C/C(=N/Nc1c(F)c(F)nc(F)c1F)c1ccc(C)c([N+](=O)[O-])c1 was read as LDHA block 7.
O=C(Cn1ncc2c([nH]c3ccccc32)c1=O)NCCCN1CCN(c2ccc(F)cc2)CC1 was read as TDP1 cell noCPT inconclusive, LDHA block 1 and TDP1 cell CPT inconclusive.
`Cc1cccc(CNC(=O)CCCN2C(=O)CCn3nc(-c4cn(C)c5ccccc45)cc32)c1` gave TDP1 cell noCPT inconclusive, LDHA block 2 and TDP1 cell CPT 23µM*.
For CNC(=S)NNC(=O)COc1ccccc1C the results were Gal4-VP16 FLuc 10µM*, TDP1 cell noCPT 0%, RORgamma inh 7.1µM*, IL1B secr inh inconclusive, LDHA block -8 and TDP1 cell CPT 0%.
